# Results: PubChem BioAssay AID1578 (Sanford-Burnham Center for Chemical Genomics, 2009)
# The whole screen tested about 290,000 compounds, of which about 3,000 (1%) were called active. The sample as a whole holds a higher share of actives than the screen did. Unmarked numbers belong to inactive results. Rule as the data show it: active = inhibition mostly above about 36% (no sharp cut-off); inactive = mostly below about 34%.
# Test: inhibition of NOD1-driven NF-kB reporter – cell-based, luminescence, uHTS, primary screen (AID 1578);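 also: HEK-293T reporter cells stimulated with the NOD1 agonist gamma-tri-DAP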
# Settings: NOD1-driven NF-kB luciferase reporter cells, at 4 µM, active compounds read high
row,SMILES,inhibition
1,CCOc1ccc(C(=O)OCc2nnc(-c3cccs3)o2)cc1OC,-3.4%
2,Cc1n(Cc2ccccc2)c2ccccc2[n+]1Cc1ccccc1,19.4%
3,O=C(NCC1CCCO1)c1cc2c([nH]c3ccccc32)c(-c2cccc(Cl)c2)n1 (stereo unspecified),73.1% (active)
4,Oc1cccc(Nc2ncnc3ccccc23)c1,56% (active)
5,O=C1NC(=S)N/C1=C\c1cccnc1,33.9% (active)
6,O=[N+]([O-])c1cccc(-c2ccc(/C=N/Nc3nc(N4CCCCC4)nc(N4CCCCC4)n3)o2)c1,34.4% (active)
7,CCOC(=O)c1c(NC(=O)CC)sc2c1CCN(Cc1ccccc1)C2,-21.7%
8,O=C1/C(=C/c2cccc([N+](=O)[O-])c2)CSc2ccc(Cl)cc21,-12%
9,NC(=O)CC(NC(=O)c1ccccc1)c1ccc(NCCOc2ccccc2)c([N+](=O)[O-])c1 (stereo unspecified),1.2%
10,Cc1cccc(CSc2ncnc3nc[nH]c23)c1,-13.3%
11,Cc1nn(C)cc1CN1CCC(n2nccc2NC(=O)CCCc2ccccc2)CC1,-26.7%
12,Cc1ccc(O)c(C(CC(=O)NCc2ccco2)c2ccccc2)c1 (stereo unspecified),-21.1%
13,CN(C)Cc1ccc(CNC(=O)COc2ccc3ccccc3c2)cc1,-35.8%
14,Cc1ccc(S(=O)(=O)N2CCCCC2)cc1NC(=O)CSc1ncnc2ccccc12,58.7%
15,CS(=O)(=O)N1CCN(C(=O)COc2ccc3ccccc3c2)CC1,6.1%
16,COc1cccc2cc(C(=O)C3=C(O)C(=O)N(CCN4CCOCC4)C3c3ccc(C(C)(C)C)cc3)oc12 (stereo unspecified),-11.6%

row,SMILES,inhibition
1,COc1cc(NC(=S)NCCCN2CCOCC2)c(OC)cc1NC(=O)c1ccco1,-24.2%
2,COc1ccc(OCc2nnc(SCC(=O)NC3CCCCC3)o2)cc1,-22.6%
3,CCCCn1c(SCC(=O)N2CCC(C)CC2)nc2ccsc2c1=O,-16.2%
4,O=C(OCCN1CCCCC1)c1ccc(Cl)cc1,-7.2%
5,Cc1ccc(NC(=O)c2cncc(Br)c2)nc1,-55.8%
6,O=C(Nc1cccnc1Cl)c1ccc2c(Cl)c3c(nc2c1)CCC3,-39.9%
7,Cc1cc(S(=O)(=O)NCCc2ccccc2)c(C)s1,15.9%
8,Cc1cc(NC(=O)CSc2nc(Cc3ccc(O)cc3)c(C)[nH]2)no1,29.2%
9,O=C(Nc1cccc(S(=O)(=O)Nc2ccccc2F)c1)c1ccc2ccccc2n1,33.7%
10,CCCOc1ccc(/C=C/C(=O)Nc2ccc([N+](=O)[O-])cc2C)cc1,0.8%
11,Cn1c(=O)c2c(nc(SCc3ccccc3F)n2C)n(C)c1=O,24%
12,CC(C)(C)C(=O)NC1(C(F)(F)F)NC(=O)N(c2ccccc2F)C1=O (stereo unspecified),2.6%
13,O=C1N/C(=N/c2ccccn2)SC1Cc1ccccc1 (stereo unspecified),-21%
14,CCc1c(O)nc(SCC(=O)Nc2ccccc2C)n(-c2ccc(C)cc2)c1=O,-22.6%
15,Cc1nc2cc(CO)ccc2n1C,-15.3%
